What is called inhibition is the drop in the measured response relative to a control, in per cent.

In all, about 330,000 compounds went through this assay and about 4,900 (1.5%) were called active.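 How the source made its calls: active means inhibition above about 50% at the single test dose (limit read from the data); inactive means the rest.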 Only a selection was taken, and actives are over-represented in it overall.

The values that follow come from PubChem BioAssay AID434973 (Sanford-Burnham Center for Chemical Genomics, 2010).

The target of this experiment is Sentrin-specific protease 7 (Homo sapiens) (UniProt Q9BQF6). Kind of experiment: blockers of human SENP7 peptidase activity – biochemical, luminescence, uHTS, primary screen (AID 434973).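 Further: plate controls were DMSO with enzyme for no effect and no enzyme buffer wells for full effect.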 To be noted: recombinant SENP7, Z-RLRGG-aminoluciferin luminescence, 40 min; at 5 µM; hits give high values.
In the case of `Cc1ccn(C(CC(=O)c2ccc(Br)cc2)C(=O)O)n1` (stereo unspecified), the inhibition was 4.97% (inactive).
To `O=C(Cc1ccccc1)NNS(=O)(=O)c1ccc([N+](=O)[O-])cc1` belongs 3.61% (inactive); to `Cc1cccc(C)c1Nc1nnc(SCC(=O)Nc2sccc2C#N)s1`, 8.73% (inactive); to `CC(=O)Nc1ccc(CN2CCC(Oc3ccc(C(=O)N4CCCC4)cc3)CC2)cc1`, 0.753% (inactive).
Regarding `Clc1ccc(-c2cc(-c3ccccn3)on2)c(Cl)c1`, the inhibition is 99.4% (active).
To `O=C(c1ccccc1F)N(Cc1ccccc1)Cc1ccccc1` belongs -9.2% (inactive).
The figure for `CNC(=S)Nc1ccc([N+](=O)[O-])cc1` is -6.08% (inactive); for `CN(CCC(=O)Nc1cc(S(=O)(=O)N(C)C)ccc1Cl)CC(=O)Nc1ccc(F)cc1` it is 4.2% (inactive); for `CCc1ccc(NC(=O)COC(=O)c2cccs2)cc1` it is 17.2% (inactive).
To `CN1CCN(c2ccc(NC(=O)c3ccc4c(c3)OCCO4)cc2Cl)CC1` belongs -1.01% (inactive).
Consider `O=c1c(-c2ccccc2)cnc2n1CCS2`, for which the inhibition is 4.7% (inactive).
With `CCn1cc(C(=O)N[C@@H](C)C(=O)NCCO)c(=O)c2cc3c(cc21)OCO3`, the inhibition is -6.11% (inactive).
To `O=C(Nc1ccccc1)c1ccc2c(c1)OCO2` belongs 88.5% (active); to `Cc1cccc(NC(=O)Nc2ccc3c(c2)OCO3)n1`, 17% (inactive); to `CCC(C)CCN1CCN=C1N(C)C` (stereo unspecified), 9.82% (inactive).
To `Cc1ccc(C(=O)C(=S)N2CCOCC2)cc1` belongs -2.91% (inactive); to `O=C(Oc1ccc(-c2nc(-c3ccccn3)no2)cc1)c1ccccc1`, 99.8% (active).
To `CCCCNC(=O)OC(C)CNC(=O)OC` (stereo unspecified) belongs -1.91% (inactive); to `COc1ccc(C2/C(=C(/O)c3ccc(OC(C)C)cc3)C(=O)C(=O)N2CCCN2CCOCC2)cc1` (stereo unspecified), -3.1% (inactive); to `O=C(Nc1ccc(-c2nnc(-c3ccccc3)o2)cc1)C1CCCO1` (stereo unspecified), 60.2% (active).
Take `COc1ccc(-c2cn3ccsc3n2)cc1`: the inhibition is 58.5% (active).
To `CSc1cccc(NC(=O)CSc2ccccc2)c1` belongs 4.87% (inactive); to `S=c1[nH]c(-c2cccs2)cn1-c1ccccc1`, -0.786% (inactive).
To `COc1ccc(C(CCN(Cc2ccc(OC)c(OC)c2)C(=O)CCl)c2ccccc2)cc1` (stereo unspecified) belongs -4.24% (inactive); to `CCCCCc1ccc(-c2cn(Cc3ccc4ccccc4c3)nn2)cc1`, -7.9% (inactive); to `CCOC(=O)c1cnc2c(c(C)nn2CC)c1Cl`, -8.37% (inactive).
